Results on seven molecules are retold here after PubChem BioAssay (NCATS).

Inconclusive results are not listed. Calls of active or inactive are those of the source. Unless noted, how the calls were made is not given here.

Assay [1] can be described thus: qHTS profiling of the MIPE4 collection as inhibitors of Plasmodium falciparum (DD2) proliferation (AID 743345). The note with it: P. falciparum Dd2 in erythrocytes, SYBR Green DNA, 72 h; at 28.5 µM (top of the series) unless noted. Put shortly:
(§1)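 Erythrocytes infected with P. falciparum (0.3% parasitemia, 2.5% hematocrit) incubated with compounds 72 h at 37 C, 5% CO2. Lysis with saponin/Triton buffer containing SYBR Green I, overnight at room temperature in the dark; DNA fluorescence (485/535 nm) normalised to 0.29 uM artemisinin and DMSO.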
Background: Quantitative high-throughput screening tests each substance at several concentrations.

A short description of assay [2]: qHTS profiling of the MIPE4 collection as inhibitors of Plasmodium falciparum (DD2) proliferation (Rep 2) (AID 743346). The note with it: P. falciparum Dd2 in erythrocytes, SYBR Green DNA, 72 h; at 28.5 µM (top of the series) unless noted. Put shortly:
as §1

A short description of assay [3]: qHTS profiling of the MIPE4 collection as inhibitors of Plasmodium falciparum (HB3) proliferation (AID 743347).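 Further: plate controls were DMSO vehicle wells for no effect and artemisinin wells for full effect.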 The note with it: P. falciparum HB3 in erythrocytes, SYBR Green DNA, 72 h; at 28.5 µM (top of the series) unless noted. Put shortly:
as §1

Assay [4] can be described thus: High-throughput drug toxicity screening in the BPDCN cell line Gen2.2 (AID 1224824).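 Further: cells exposed to compounds for 48 h before reading.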 The note with it: Gen2.2 BPDCN cells; at 45.8 µM (top of the series) unless noted. Put shortly: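 Gen2.2 cells, 500 per well in phenol red-free RPMI with 10% FBS, exposed to compounds 48 h at 37 C, 5% CO2; viability by CellTiter-Glo luminescence. Percent activity scaled to DMSO (100%) and 9.2 uM bortezomib final (0%).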

A short description of assay [5]: High-throughput drug toxicity screening in the BPDCN cell line Cal-1 (AID 1224825). The note with it: Cal-1 BPDCN cell viability, qHTS; at 45.8 µM (top of the series) unless noted. Put shortly: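 Exponentially growing Cal-1 cells, 500 per well in phenol red-free RPMI with 10% FBS, were exposed to compounds for 48 h at 37 °C, 5% CO2. Viability was read by CellTiter-Glo luminescence and normalised to DMSO (100%) and 9.2 uM bortezomib (0%).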

A short description of assay [6]: qHTS assay for measurement of the activity of small molecule inhibitors on Zika virus induced Caspase-3 activity in human iPSC derived neural progenitor cells (hNPCs) (AID 1224857; active means well fitted inhibition curve with a large enough effect; further: % of control where 0% means no effect; nearly all actives have a fitted effect of over 65% in size). Put shortly: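 Cells were plated at 350 per well and grown 16 to 20 hours. Compound pretreatment lasted one hour, after which ZIKV (2 FFU/cell) was added for 6 hours. Percent inhibition was normalized between uninfected and infected controls.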

A short description of assay [7]: qHTS Screen of the MIPE 4.0 Collection Against Ewings Sarcoma (RDES) (AID 1259252; active means well fitted inhibition curve with a large enough effect; further: nearly all actives have a fitted effect of over 35% in size; further: potency means the concentration at half of the fitted maximal effect). Put shortly: (§2)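 Here, cells in 5% FBS RPMI were exposed for two days (48 h) to compound dilutions added four hours after plating. ATP-based CellTiter-Glo luminescence measured viability, normalized to vehicle and no-cell blanks.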
A short description of assay [8]: qHTS Screen of the MIPE 4.0 Collection Against Ewings Sarcoma (TC71) (AID 1259253; active means well fitted inhibition curve with a large enough effect; further: nearly all actives have a fitted effect of over 40% in size; further: potency means the concentration at half of the fitted maximal effect). Put shortly:
as §2

Assay [9] in a line: qHTS Screen of the MIPE 4.0 Collection Against Ewings Sarcoma (TC32) (AID 1259256; active means well fitted inhibition curve with a large enough effect; further: nearly all actives have a fitted effect of over 45% in size; further: potency means the concentration at half of the fitted maximal effect). Put shortly:
as §2

Assay [10] in a line: qHTS profiling of the MIPE4 collection as inhibitors of Plasmodium falciparum (3D7) proliferation (AID 743344).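 Further: scaled between DMSO vehicle wells and 0.29 µM artemisinin as full inhibition.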 To be noted: P. falciparum 3D7 in erythrocytes, SYBR Green DNA fluorescence, 72 h; at 28.5 µM (top of the series) unless noted. Put shortly:
as §1

Assay [11] can be described thus: qHTS assay for measurement of the activity of small molecule inhibitors on Zika virus induced Caspase-3 activity in human astrocytoma cells (AID 1224859; active means well fitted inhibition curve with a large enough effect;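 further: plate controls were ZIKV-infected untreated cells for no effect and uninfected cells for full effect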). Put shortly:
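Percent inhibition of virus-induced caspase-3/7 signal is calculated against uninfected and ZIKV-infected control cells. Cells are SNB-19, infected at 2 FFU/cell for 6 h after 1 h compound exposure.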

The nature of assay [12]: qHTS Screen of the MIPE 4.0 Collection Against Ewings Sarcoma (EW8) (AID 1259255; active means well fitted inhibition curve with a large enough effect; further: potency means the concentration at half of the fitted maximal effect; nearly all actives have a fitted effect of over 35% in size). Put shortly:
as §2

The molecule `Cc1ccc(NC(=O)c2cccc(N(C)C)c2)cc1NC(=O)c1ccc(O)cc1` returned a parasite growth remaining, % of DMSO control (lower = more inhibition) in [1] of 87.3%. In assay [2], this molecule displayed a parasite growth, % of control (lower = inhibition) of 55.2%. This molecule also came in with a growth, % of control in assay [3] of 31.2%. The cell viability, % of control (lower = more cytotoxic) in assay [4] was 81.9%. Moreover, the viability (% of control) in assay [5] came to 5.55%. Also, the Potency entry in assay [6] is “inactive”. The Potency in [7] is 0.118 µM (active); in assay [8], 0.526 µM (active); in [9] it was 1.05 µM (active).

Molecule `CC[C@@H]([C@H](C)O)n1ncn(-c2ccc(N3CCN(c4ccc(OCC5CO[C@@](Cn6cncn6)(c6ccc(F)cc6F)C5)cc4)CC3)cc2)c1=O` (stereo partly specified) showed a parasite growth, % of DMSO control in assay [10] of 6.37%. For the same molecule, the parasite growth remaining, % of DMSO control (lower = more inhibition) in assay [1] is 9.01%. Moreover, the parasite growth, % of control (lower = inhibition) in assay [2] is 20.2%. Besides, the cell viability, % of control (lower = more cytotoxic) in assay [4] turned out to be 169%. The viability (% of control) in assay [5] worked out at 108%. In addition, the Potency result in assay [6], in [11] and in assay [8] was “inactive” in each case.

In [10], `C[C@@H](NC(=O)c1ncnc(N)c1Cl)c1ncc(C(=O)Nc2cc(C(F)(F)F)c(Cl)cn2)s1` had a parasite growth, % of DMSO control of 63.1%. This molecule also registered a parasite growth remaining, % of DMSO control (lower = more inhibition) in assay [1] of 87.8%. The same molecule returned a parasite growth, % of control (lower = inhibition) in assay [2] of 58.8%. For the same molecule, the cell viability, % of control (lower = more cytotoxic) in [4] was 2.67%. The viability (% of control) in [5] is 66.8%. For the same molecule, the Potency result in [6] is “inactive”. The Potency in [7] and in assay [9] was 23.5 µM (active) throughout.

In assay [1], `CN1C(=O)C[C@H](C(=O)N[C@@H](Cc2cnc[nH]2)C(=O)N2CCC[C@@H]2C(N)=O)NC1=O` returned a parasite growth remaining, % of DMSO control (lower = more inhibition) of 33.3%. The cell viability, % of control (lower = more cytotoxic) in assay [4] worked out at 61%. Moreover, the viability (% of control) in assay [5] is 29.3%. In addition, the Potency result in assay [6] was “inactive”. For the same molecule, the Potency in [7] and in [8] was 20.9 µM (active) each time.

`CN(C)c1nc(Cc2ccc(NC(=O)c3ccc(C(F)(F)F)cc3)cc2)nc(N(C)C)c1CC(=O)O` gave a parasite growth, % of DMSO control in assay [10] of 88.9%. This molecule gave a parasite growth remaining, % of DMSO control (lower = more inhibition) in assay [1] of 90.9%. The parasite growth, % of control (lower = inhibition) in assay [2] worked out at 75.7%. The growth, % of control in assay [3] stood at 95.1%. The cell viability, % of control (lower = more cytotoxic) in [4] was found to be 204%. Further, in assay [5], the viability (% of control) was found to be 132%. The Potency entry in [6] and in assay [7] was “inactive” throughout.

In turn, `CCCCC(C=O)NC(=O)C(CC(C)C)NC(=O)OCc1ccccc1` (stereo unspecified) yielded a parasite growth, % of DMSO control in assay [10] of 4.5%. Moreover, the parasite growth remaining, % of DMSO control (lower = more inhibition) in assay [1] is 8.7%. For the same molecule, the parasite growth, % of control (lower = inhibition) in assay [2] was determined as 9.29%. Moreover, the cell viability, % of control (lower = more cytotoxic) in assay [4] worked out at 52.9%. Besides, the viability (% of control) in assay [5] was determined as 62.2%. The Potency entry in assay [6], in [11] and in assay [9] was “inactive” each time. Moreover, in [12], the Potency was 11.8 µM (active).

Consider `C[C@@H]1CCO[C@H]2Cn3cc(C(=O)NCc4ccc(F)cc4F)c(=O)c(O)c3C(=O)N12`, for which the parasite growth remaining, % of DMSO control (lower = more inhibition) in assay [1] worked out at 53.9%. For the same molecule, in [2], the parasite growth, % of control (lower = inhibition) turned out to be 38.3%. The growth, % of control in assay [3] was 62.8%. In addition, the cell viability, % of control (lower = more cytotoxic) in [4] was 58.3%. The viability (% of control) in assay [5] is 12.5%. For the same molecule, the Potency entry in [6] and in assay [11] was “inactive” in each case. For the same molecule, the Potency in assay [12] is 20.9 µM (active).
